Measured values reported in PubChem BioAssay (NCI).
About 83,000 compounds went through this panel and 20% of them were active in at least one assay; those are over-represented in the sample as a whole.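 Results are percent growth after 48 hours of single-concentration exposure. 100 means growth as in untreated cells, lower positive values show inhibition; negative values down to -100 show cell death.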 Calls of active or inactive are those of the source. Rule for the calls: active = growth percent below 10; inactive = the rest.

What follows are compounds tested on MOLT-4 leukemia (assay: NCI-60 one-dose screen, 48 h (100 = growth as untreated, 0 = no growth, -100 = all killed)). Conditions: 10 µM.

Row | SMILES | growth
1 | COc1cc2cc(C(=O)N3C[C@@H](CCl)c4c3cc(OC(=O)N3CCN(C)[C@@H]5CSSC[C@H]53)c3ccccc43)[nH]c2c(OC)c1OC | -27.3% (active)
2 | COC(=O)C[C@](O)(CCC(C)C)C(=O)O[C@@H]1C(OC)=C[C@]23CCCN2CCc2cc4c(cc2[C@H]13)OCO4 | -7.96% (active)
3 | O=C(/C=C/c1ccc(Cl)cc1)c1nc2ccccc2n1Cc1ccc(F)cc1 | -0.463% (active)
4 | CC[C@]12C=CCN3CC[C@@]4(c5ccc(OC)cc5N(C)[C@H]4[C@@](O)(C(=O)OC)[C@@H]1OC(=O)CCC[P+](C1CCCCC1)(C1CCCCC1)C1CCCCC1)[C@@H]32 | 2.35% (active)
5 | CC(=O)Oc1ccccc1C(=O)NC([Se])=NC1CCCCC1 | 29.4% (inactive)
6 | CCOP(=O)(CC(F)(F)C(F)(F)F)OCC | 4% (active)
7 | CC(C)C[C@H](NC(=O)CNC(=O)C[C@H]1O[C@@H]2OC3(C)CC[C@H]4[C@H](C)CC[C@@H]([C@H]1C)[C@@]24OO3)B(O)O | 1.81% (active)
8 | C[C@H]1[C@@H](Oc2ccc(-c3cn(-c4ccnc5cc(Cl)ccc45)nn3)cc2)O[C@@H]2OC3(C)CC[C@H]4[C@H](C)CC[C@@H]1[C@@]24OO3 | 17.5% (inactive)
9 | C[C@H]1[C@H](OC(=O)CCC(=O)N(CCCc2cn(-c3ccc([N+](=O)[O-])cc3)nn2)CCNc2ccnc3cc(Cl)ccc23)O[C@@H]2OC3(C)CC[C@H]4[C@H](C)CC[C@@H]1[C@@]24OO3 | 2.71% (active)
10 | COc1cc2cc(C(=O)N3C[C@@H](CCl)c4c3cc(OC(=O)N3CCN(C)[C@@H]5CSSC[C@@H]53)c3ccccc43)[nH]c2c(OC)c1OC | 3.8% (active)
11 | COc1cc2cc(C(=O)N3C[C@@H](CCl)c4c3cc(OC(=O)N3CCN(C(=O)CCC(=O)N5CCN(C)CC5)[C@@H]5CSSC[C@@H]53)c3ccccc43)[nH]c2c(OC)c1OC | 0.371% (active)
12 | COC(=O)c1ccc(-n2cc(CCCN(CCNc3ccnc4cc(Cl)ccc34)C(=O)CCC(=O)O[C@@H]3O[C@@H]4OC5(C)CC[C@H]6[C@H](C)CC[C@@H]([C@H]3C)[C@@]46OO5)nn2)cc1 | -13.5% (active)
13 | O=C([Se]C1C=CCCC1)c1ccc(C(=O)[Se]C2C=CCCC2)s1 (stereo not given) | 0.117% (active)
14 | O=C(/C=C/c1cccc(Br)c1)c1nc2ccccc2n1Cc1ccc(F)cc1 | 3.41% (active)
15 | CC[C@]12C=CCN3CC[C@@]4(c5ccc(OC)cc5N(C)[C@H]4[C@@](O)(C(=O)OC)[C@@H]1OC(=O)CCC[P+](c1ccc(C)cc1)(c1ccc(C)cc1)c1ccc(C)cc1)[C@@H]32 | -45.1% (active)
16 | O=C(NC([Se])=NC1CCCCC1)c1ccccc1 | 57.4% (inactive)
17 | O=C(/C=C/c1ccc(F)cc1)c1nc2ccccc2n1Cc1ccc(F)cc1 | 1.05% (active)
18 | O=C(/C=C/c1ccccc1)c1nc2ccccc2n1Cc1ccc(Br)cc1 | -12% (active)

Row | SMILES | growth
19 | C=CC[Se]C(=O)c1cncc(C(=O)[Se]CC=C)c1 | -22.9% (active)
20 | COc1ccc(OC)c(/C=C/C(=O)c2nc3ccccc3n2Cc2ccc(F)cc2)c1 | -6.12% (active)
21 | O=C(/C=C/c1ccc(F)cc1)c1nc2ccccc2n1Cc1ccc(Br)cc1 | -13.4% (active)
22 | CC[C@]12C=CCN3CC[C@@]4(c5ccc(OC)cc5N(C)[C@H]4[C@@](O)(C(=O)OC)[C@@H]1OC(=O)CCCC[P+](c1ccc(C)cc1)(c1ccc(C)cc1)c1ccc(C)cc1)[C@@H]32 | -25% (active)
23 | CC(C)N=C([Se])NC(=O)c1cccs1 | 15.4% (inactive)
24 | Cc1ccc2[nH]c(=S)n(-c3ccc(F)cc3)c(=O)c2c1 | 106% (inactive)
25 | C#CC[Se]C(=O)c1ccc2n[se]nc2c1 | 22.9% (inactive)
26 | CC1=C(COCCOC(=O)c2ccc(S(=O)(=O)F)cc2)C2=C(C)C3(CC3)[C@@](C)(O)C(=O)C2=C1 | 36% (inactive)
27 | CC12CCC3(CCC(=O)NCCCNc4ccnc5cc(Cl)ccc45)[C@@](C)(OO[C@]3(C)O1)O2 | 7.04% (active)
28 | O=C(/C=C/c1ccc(Br)cc1)c1nc2ccccc2n1Cc1ccc(Br)cc1 | -4.04% (active)
29 | COC(=O)CCn1c(-c2ccc(-n3cc(-c4ccc(O[C@H]5O[C@@H]6OC7(C)CC[C@H]8[C@H](C)CC[C@@H]([C@H]5C)[C@@]68OO7)cc4)nn3)cc2)nc2ccccc21 | 11% (inactive)
30 | N#C[Se]CC(=O)Nc1cccc(C(F)(F)F)c1 | 9.42% (active)
31 | CCC[Se]C(=O)c1ccc(C(=O)[Se]CCC)s1 | 7.32% (active)
32 | C[C@H]1[C@@H](CC(=O)N[C@@H](Cc2coc3ccccc23)B(O)O)O[C@@H]2OC3(C)CC[C@H]4[C@H](C)CC[C@@H]1[C@@]24OO3 | 8.41% (active)
33 | O=C(/C=C/c1ccco1)c1nc2ccccc2n1Cc1ccc(F)cc1 | 6.46% (active)
34 | COC(=O)C[C@](O)(CCC(C)C)C(=O)O[C@H]1C(OC)=C[C@@]23CCCN2CCc2cc4c(cc2[C@@H]13)OCO4 | -5.07% (active)
35 | C[C@H]1[C@H](OC(=O)CCC(=O)N(CCCc2cn(-c3ccc(C#N)cc3)nn2)CCNc2ccnc3cc(Cl)ccc23)O[C@@H]2OC3(C)CC[C@H]4[C@H](C)CC[C@@H]1[C@@]24OO3 | 4.41% (active)
